# Targets with a hit are over-represented here; the source holds about 7,900 in all. About 0.6% of all pairs of compound and target were hits. Values without a mark were called inactive.
# Legend:
# Experiment in all cases: log2 fold change, soluble protein after heating vs DMSO (PISA); higher = thermal stabilisation; K562 cells, 10 uM, 30 min; active = over 0.2 and 3.5 SD of the protein, either way, in both replicates (recomputed)
# [1] = compound: Cc1ccc(NC(=O)c2ccc(CN3CC[C@H](N(C)C)C3)c(C(F)(F)F)c2)cc1Nc1nccc(-c2cncnc2)n1 [bafetinib]
# Summary of the method: (§1)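 Quantification of soluble protein used TMTpro 16plex LC-MS/MS, with channel sums equalised. Samples were the supernatant after 21,000xg for 90 min of pooled aliquots from K562 cells (2×10^6 cells/mL) treated with 10 μM compound for 30 min, heated for 3 min over 48°C-58°C, and extracted in PBS with 0.5% NP-40 at 4°C. Values, from duplicates, describe thermal stability against control samples on a log2 fold-change scale.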
# [2] = compound: Cc1cccc(CC(=O)N2CCc3c2ccc(-c2cn(C)c4ncnc(N)c24)c3F)n1
# Summary of the method: as §1
# [3] = compound: Cc1cn(-c2cc(NC(=O)c3ccc(C)c(Nc4nccc(-c5cccnc5)n4)c3)cc(C(F)(F)F)c2)cn1 [nilotinib]
# Summary of the method: as §1
# [4] = compound: Cc1nc(Nc2n[nH]c3c2CN(C(=O)N[C@H](CN(C)C)c2ccccc2)C3(C)C)c2sccc2n1
# Summary of the method: as §1
# [5] = compound: Cc1nc(Nc2ncc(C(=O)Nc3c(C)cccc3Cl)s2)cc(N2CCN(CCO)CC2)n1 [dasatinib]
# Summary of the method: as §1
# [6] = compound: Cc1ncc(-c2ccnc(Nc3ccc(S(C)(=O)=O)cc3)n2)n1C(C)C
# Summary of the method: as §1
# [7] = compound: Cn1cc(-c2ccc3c(c2)CCN3C(=O)Cc2cccc(C(F)(F)F)c2)c2c(N)ncnc21
# Summary of the method: as §1
# [8] = compound: Cn1cc(-c2ccc3nnc(C(F)(F)c4ccc5ncccc5c4)n3n2)cn1
# Summary of the method: as §1
# [9] = compound: Cn1cncc1[C@@](N)(c1ccc(Cl)cc1)c1ccc2c(c1)c(-c1cccc(Cl)c1)cc(=O)n2C [tipifarnib]
# Summary of the method: as §1
# [10] = compound: FC(F)(F)c1ccc(/C=C/c2nc(COc3ccc(CCCCn4ccnn4)cc3)co2)cc1 [mubritinib]
# Summary of the method: as §1
# UniProt O95602, sequence (O95602 whole entry, looked up): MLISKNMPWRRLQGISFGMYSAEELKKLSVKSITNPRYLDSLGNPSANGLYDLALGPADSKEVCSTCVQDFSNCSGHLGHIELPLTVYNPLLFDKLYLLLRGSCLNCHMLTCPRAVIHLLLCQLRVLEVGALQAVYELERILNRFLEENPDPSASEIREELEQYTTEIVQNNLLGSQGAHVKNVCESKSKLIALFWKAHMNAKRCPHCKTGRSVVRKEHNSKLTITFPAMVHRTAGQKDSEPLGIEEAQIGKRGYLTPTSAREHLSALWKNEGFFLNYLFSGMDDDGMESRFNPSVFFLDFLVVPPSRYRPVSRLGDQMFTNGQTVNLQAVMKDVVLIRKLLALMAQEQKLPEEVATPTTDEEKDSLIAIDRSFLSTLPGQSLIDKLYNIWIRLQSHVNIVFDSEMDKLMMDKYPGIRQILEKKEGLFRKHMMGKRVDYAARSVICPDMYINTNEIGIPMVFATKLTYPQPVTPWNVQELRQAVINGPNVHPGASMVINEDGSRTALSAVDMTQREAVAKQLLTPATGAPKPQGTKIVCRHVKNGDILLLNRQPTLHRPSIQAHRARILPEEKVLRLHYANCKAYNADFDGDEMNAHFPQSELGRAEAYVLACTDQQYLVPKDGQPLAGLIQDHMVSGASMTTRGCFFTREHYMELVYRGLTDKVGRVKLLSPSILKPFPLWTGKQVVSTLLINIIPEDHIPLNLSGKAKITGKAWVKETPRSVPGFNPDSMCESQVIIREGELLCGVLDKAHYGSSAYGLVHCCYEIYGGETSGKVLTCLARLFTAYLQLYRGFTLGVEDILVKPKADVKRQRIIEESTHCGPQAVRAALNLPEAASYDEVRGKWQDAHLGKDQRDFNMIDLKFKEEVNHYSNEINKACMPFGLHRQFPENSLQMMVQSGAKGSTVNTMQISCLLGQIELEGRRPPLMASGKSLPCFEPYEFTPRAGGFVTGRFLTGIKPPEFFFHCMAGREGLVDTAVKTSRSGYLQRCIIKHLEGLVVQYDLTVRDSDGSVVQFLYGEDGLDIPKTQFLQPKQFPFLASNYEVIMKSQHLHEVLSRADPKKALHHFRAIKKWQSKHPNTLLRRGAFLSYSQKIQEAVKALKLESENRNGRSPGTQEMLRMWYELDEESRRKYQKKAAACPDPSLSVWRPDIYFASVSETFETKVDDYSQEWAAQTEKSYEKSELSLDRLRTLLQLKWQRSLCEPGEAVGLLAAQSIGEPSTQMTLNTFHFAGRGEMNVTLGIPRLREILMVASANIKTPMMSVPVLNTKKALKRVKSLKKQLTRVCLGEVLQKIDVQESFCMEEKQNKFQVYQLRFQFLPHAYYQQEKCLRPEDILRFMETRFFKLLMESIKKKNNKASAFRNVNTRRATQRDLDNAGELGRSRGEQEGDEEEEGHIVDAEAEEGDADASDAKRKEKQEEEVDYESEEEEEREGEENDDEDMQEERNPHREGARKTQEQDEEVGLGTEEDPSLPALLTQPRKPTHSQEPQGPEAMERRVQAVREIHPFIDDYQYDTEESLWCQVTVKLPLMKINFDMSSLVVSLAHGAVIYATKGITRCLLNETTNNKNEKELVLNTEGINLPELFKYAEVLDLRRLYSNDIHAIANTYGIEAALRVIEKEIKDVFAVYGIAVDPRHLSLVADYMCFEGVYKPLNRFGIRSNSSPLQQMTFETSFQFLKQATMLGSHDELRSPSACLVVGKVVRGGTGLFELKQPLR
# UniProt P15735, sequence (P15735 whole entry, looked up): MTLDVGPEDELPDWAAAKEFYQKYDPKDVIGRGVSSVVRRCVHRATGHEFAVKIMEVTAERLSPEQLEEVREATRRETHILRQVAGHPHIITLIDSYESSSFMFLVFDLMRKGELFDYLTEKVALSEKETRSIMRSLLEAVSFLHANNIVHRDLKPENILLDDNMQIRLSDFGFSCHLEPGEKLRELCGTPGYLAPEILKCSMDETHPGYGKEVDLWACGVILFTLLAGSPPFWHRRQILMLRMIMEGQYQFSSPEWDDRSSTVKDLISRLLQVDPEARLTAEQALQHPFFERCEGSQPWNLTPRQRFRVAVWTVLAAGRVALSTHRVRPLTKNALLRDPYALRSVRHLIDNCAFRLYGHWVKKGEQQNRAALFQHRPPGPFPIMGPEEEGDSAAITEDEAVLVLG
# UniProt P19174, sequence (P19174 whole entry, looked up): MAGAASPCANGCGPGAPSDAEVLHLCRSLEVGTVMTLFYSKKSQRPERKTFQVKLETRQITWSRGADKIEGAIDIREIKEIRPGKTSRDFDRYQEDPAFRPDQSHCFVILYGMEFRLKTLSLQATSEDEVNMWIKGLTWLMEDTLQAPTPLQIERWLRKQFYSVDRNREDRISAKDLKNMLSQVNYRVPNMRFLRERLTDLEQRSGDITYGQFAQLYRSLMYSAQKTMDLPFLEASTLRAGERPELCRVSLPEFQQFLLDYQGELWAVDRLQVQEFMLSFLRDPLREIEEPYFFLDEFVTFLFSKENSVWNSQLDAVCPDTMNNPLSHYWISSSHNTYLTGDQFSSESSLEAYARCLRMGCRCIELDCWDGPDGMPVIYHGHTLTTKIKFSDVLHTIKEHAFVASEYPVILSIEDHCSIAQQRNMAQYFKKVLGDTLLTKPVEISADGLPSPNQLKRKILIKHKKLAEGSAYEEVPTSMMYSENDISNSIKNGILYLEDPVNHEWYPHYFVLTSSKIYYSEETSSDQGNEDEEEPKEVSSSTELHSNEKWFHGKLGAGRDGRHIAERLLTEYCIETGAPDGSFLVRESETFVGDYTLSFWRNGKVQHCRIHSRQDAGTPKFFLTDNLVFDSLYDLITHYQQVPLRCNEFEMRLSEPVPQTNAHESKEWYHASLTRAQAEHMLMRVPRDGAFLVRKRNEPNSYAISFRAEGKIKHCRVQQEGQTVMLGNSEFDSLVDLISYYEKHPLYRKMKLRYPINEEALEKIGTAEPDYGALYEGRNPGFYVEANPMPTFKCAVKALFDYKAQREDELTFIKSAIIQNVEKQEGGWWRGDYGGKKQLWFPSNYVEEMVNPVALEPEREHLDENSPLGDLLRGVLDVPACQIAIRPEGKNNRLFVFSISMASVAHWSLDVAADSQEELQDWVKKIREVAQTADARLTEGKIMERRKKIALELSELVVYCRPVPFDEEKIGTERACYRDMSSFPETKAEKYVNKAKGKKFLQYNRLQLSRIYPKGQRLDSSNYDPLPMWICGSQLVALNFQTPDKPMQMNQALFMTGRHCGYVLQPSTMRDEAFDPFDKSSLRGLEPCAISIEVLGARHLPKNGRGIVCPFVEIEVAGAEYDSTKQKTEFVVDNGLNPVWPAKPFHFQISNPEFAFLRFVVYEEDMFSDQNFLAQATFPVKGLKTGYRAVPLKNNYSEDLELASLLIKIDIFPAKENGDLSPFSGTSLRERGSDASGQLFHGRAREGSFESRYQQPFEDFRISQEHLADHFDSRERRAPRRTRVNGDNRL
# UniProt O15530, sequence (O15530 whole entry, looked up): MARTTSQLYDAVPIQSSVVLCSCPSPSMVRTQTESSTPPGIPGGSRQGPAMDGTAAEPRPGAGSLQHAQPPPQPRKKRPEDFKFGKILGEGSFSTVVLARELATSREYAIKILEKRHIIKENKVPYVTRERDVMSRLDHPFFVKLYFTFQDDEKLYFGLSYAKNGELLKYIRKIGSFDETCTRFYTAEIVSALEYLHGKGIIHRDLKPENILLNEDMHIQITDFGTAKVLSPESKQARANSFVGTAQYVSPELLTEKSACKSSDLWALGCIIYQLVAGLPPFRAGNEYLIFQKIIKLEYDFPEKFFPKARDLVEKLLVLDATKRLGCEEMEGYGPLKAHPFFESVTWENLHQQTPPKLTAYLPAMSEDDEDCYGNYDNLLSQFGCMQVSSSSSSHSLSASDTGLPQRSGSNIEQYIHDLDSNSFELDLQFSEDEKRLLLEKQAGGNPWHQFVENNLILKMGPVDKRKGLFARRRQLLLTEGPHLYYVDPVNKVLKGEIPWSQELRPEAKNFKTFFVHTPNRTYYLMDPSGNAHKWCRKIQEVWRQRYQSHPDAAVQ
# UniProt Q96A00, sequence (Q96A00 whole entry, looked up): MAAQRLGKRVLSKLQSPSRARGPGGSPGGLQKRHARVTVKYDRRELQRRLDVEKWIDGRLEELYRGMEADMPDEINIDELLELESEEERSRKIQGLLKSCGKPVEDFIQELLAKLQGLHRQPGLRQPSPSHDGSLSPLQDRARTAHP
# UniProt P05771, sequence (P05771 whole entry, looked up): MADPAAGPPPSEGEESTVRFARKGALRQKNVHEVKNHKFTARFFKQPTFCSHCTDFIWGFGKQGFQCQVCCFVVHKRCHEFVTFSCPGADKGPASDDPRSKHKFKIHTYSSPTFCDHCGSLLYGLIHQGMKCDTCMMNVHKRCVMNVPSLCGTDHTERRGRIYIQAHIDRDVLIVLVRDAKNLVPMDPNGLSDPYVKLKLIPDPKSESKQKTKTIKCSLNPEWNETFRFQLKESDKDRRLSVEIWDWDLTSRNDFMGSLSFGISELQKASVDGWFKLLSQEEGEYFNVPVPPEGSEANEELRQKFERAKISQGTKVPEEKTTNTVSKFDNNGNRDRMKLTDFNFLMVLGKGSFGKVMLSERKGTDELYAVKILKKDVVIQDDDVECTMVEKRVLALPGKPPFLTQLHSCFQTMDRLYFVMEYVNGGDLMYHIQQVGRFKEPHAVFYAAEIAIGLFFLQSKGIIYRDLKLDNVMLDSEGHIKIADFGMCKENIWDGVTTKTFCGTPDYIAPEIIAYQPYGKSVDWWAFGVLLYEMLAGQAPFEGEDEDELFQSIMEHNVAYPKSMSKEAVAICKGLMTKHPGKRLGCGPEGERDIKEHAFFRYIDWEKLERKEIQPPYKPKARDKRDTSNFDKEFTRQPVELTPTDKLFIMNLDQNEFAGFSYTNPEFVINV
# UniProt Q9Y3C6, sequence (Q9Y3C6 whole entry, looked up): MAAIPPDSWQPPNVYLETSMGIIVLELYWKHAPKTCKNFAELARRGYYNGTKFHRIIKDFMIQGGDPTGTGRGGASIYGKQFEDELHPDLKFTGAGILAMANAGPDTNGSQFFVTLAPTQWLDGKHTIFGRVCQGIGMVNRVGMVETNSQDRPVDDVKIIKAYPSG
Target,log2 fold change [1],log2 fold change [2],log2 fold change [3],log2 fold change [4],log2 fold change [5],log2 fold change [6],log2 fold change [7],log2 fold change [8],log2 fold change [9],log2 fold change [10]
PSMD11 (UniProt O00231),0.15,0.042,0.054,0.068,-0.004,-0.014,-0.074,-0.043,-0.021,-0.054
PSMA3 (UniProt P25788),0.06,0.003,0.041,0.041,0.029,0.008,-0.003,-0.005,0.006,-0.016
PRCP (UniProt P42785),-0.209,-0.018,0.011,0.009,-0.021,-0.009,0.02,0.008,0.055,0.057
PRPF3 (UniProt O43395),0.048,0.072,-0.044,-0.201,-0.114,-0.152,-0.149,0.018,-0.011,0.118
PBX2 (UniProt P40425),0.019,0.042,-0.057,-0.071,-0.202,-0.034,0.013,-0.091,-0.116,0.027
POM121 (UniProt Q96HA1),-0.114,0.012,0.135,0,-0.051,-0.177,-0.081,-0.063,0.021,–
PHKG2 (UniProt P15735),-0.047,0.044,-0.177,0.321 (active),-0.306,0.011,-0.024,-0.017,-0.046,-0.127
POLR1A (UniProt O95602),-0.11,0.004,-0.051,0.046,0.046,-0.003,-0.16,-0.057,0.019,0.069
PCID2 (UniProt Q5JVF3),0.07,0.078,-0.013,-0.061,-0.254,-0.02,0.038,-0.036,-0.071,0.109
PRKAA1 isoform 2 (UniProt Q13131),-0.096,0.035,-0.029,-0.206 (active),-0.069,-0.011,0.082,0.028,-0.012,-0.012
PTP4A3 (UniProt O75365),0.162,–,–,–,–,–,–,–,–,–
PDSS2 (UniProt Q86YH6),0.077,0.048,0.029,0.163,0.06,-0.154,0.052,0.02,-0.095,–
PPP1R14A (UniProt Q96A00),-0.058,0.026,-0.01,0.013,0.019,0.026,0.076,-0.055,0,0.033
PHKA2 (UniProt P46019),-0.107,-0.037,-0.239,0.119,-0.07,-0.157,0.033,-0.051,-0.055,0.082
PPP2R5E (UniProt Q16537),-0.023,-0.058,-0.11,0.057,-0.074,-0.059,-0.049,-0.037,-0.159,0.018
PDCD4 (UniProt Q53EL6),0.065,-0.014,0.017,0.025,-0.144,0.144,0.022,0.077,-0.172,0.104

Target,log2 fold change [1],log2 fold change [2],log2 fold change [3],log2 fold change [4],log2 fold change [5],log2 fold change [6],log2 fold change [7],log2 fold change [8],log2 fold change [9],log2 fold change [10]
PLCG1 isoform 2 (UniProt P19174),-0.054,-0.08,-0.072,0.079,-0.257,0.024,0.031,0.005,-0.144,0.11
PRKAB2 (UniProt O43741),0.027,-0.01,-0.022,-0.184,-0.16,0.082,0.142,-0.034,-0.046,-0.02
PPP6R1 (UniProt Q9UPN7),-0.024,0.022,0.003,-0.031,-0.02,-0.008,0.003,0.02,0.01,0.043
PDPK1 (UniProt O15530),-0.06,0.051,-0.104,0.089,-0.169,-0.084,0.077,0.011,-0.043,0.022
QKI (UniProt Q96PU8),-0.001,0.058,-0.015,-0.105,-0.029,-0.093,-0.007,-0.036,-0.015,0.003
PYGL (UniProt P06737),-0.218,0.006,-0.202,0.036,-0.027,-0.035,0.001,-0.005,0.016,0.052
POLR2M (UniProt P0CAP2),-0.029,-0.015,-0.011,0.034,0.055,0.138,-0.051,-0.024,0.035,-0.037
PTPN23 (UniProt Q9H3S7),0.028,0.053,-0.07,-0.096,-0.199,0.059,-0.016,0.02,-0.069,0.034
PPIL1 (UniProt Q9Y3C6),0.024,-0.002,-0.029,0.046,-0.042,0.073,-0.063,-0.022,-0.088,0.01
PRKAR1B (UniProt P31321),0.132,-0.015,0.062,0.012,-0.013,0.097,0.018,0.126,0.147,-0.286
PRKD2 (UniProt M0R346),-0.147,-0.136,–,–,–,–,–,–,–,–
POLD1 (UniProt P28340),-0.055,0.023,-0.03,-0.006,-0.049,-0.052,0.063,0.01,-0.066,0.006
PRKCB isoform 2 (UniProt P05771),-0.037,0.025,-0.022,-0.3 (active),-0.054,0.034,0.04,0,-0.051,0.054
PURA (UniProt Q00577),0.108,-0.089,0.06,0.105,0.335,0.017,-0.382,-0.12,0.207,-0.06
PDE12 (UniProt Q6L8Q7),-0.013,0.002,-0.004,0.017,-0.061,-0.006,0.067,0.066,-0.078,0.066
